Data reported in PubChem BioAssay (NCATS).
Values joined by “and” are separate entries in the source; they are usually repeats but may differ in a detail not shown here. Equal entries are not always repeated. Inconclusive results are not listed. A structure can be active in one record and inactive in another. Active and inactive are the calls of the source. The call rests on the fitted dose curve; in most records, active means well fitted inhibition curve with a large enough effect; inconclusive means small, poorly fitted or top-dose-only effect; inactive means flat fitted curve, though single readings scatter.

Tests used:
CRL-7250 = normal cell line; test: Cytotoxic Profiling of Annotated Libraries Using Quantitative High-Throughput Screening (AID 1296008); settings: Five cell lines viability, CellTiter-Glo ATP luminescence, 48-72 h; max response: hits give low values
Procedure, shortened: (§1)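 Compounds were pin-transferred onto cells and incubated 48 or 72 hr at 37 degree Celsius, 95% humidity. CellTiter-Glo was added, plates sat 10 min at room temperature, then ATP-coupled luminescence was imaged as the viability read-out.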

HaCat [1] = test: as above; settings: Five cell lines viability, CellTiter-Glo ATP luminescence, 48-72 h; max response: hits give low values
Procedure, shortened: as §1

KB-3-1 = test: as above; settings: Five cell lines viability, CellTiter-Glo ATP luminescence, 48-72 h; max response: hits give low values
Procedure, shortened: as §1

MCC-13 = test: qHTS assay to identify novel small-molecules to repurpose for Merkel cell carcinoma treatment (AID 1296009); settings: MCC and control cell lines, CellTiter-Glo viability, 72 h; series mostly up to 46 µM
Procedure, shortened: (§2)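 Cells exposed to NPC (8-point) and MIPE (11-point) compound dilutions for 72 hr at 37 degree celsius; viability read by CellTiter-Glo luminescence, normalized to no-cell and DMSO in-plate controls.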

NIH3T3 = test: Cytotoxic Profiling of Annotated Libraries Using Quantitative High-Throughput Screening (AID 1296008); settings: Five cell lines viability, CellTiter-Glo ATP luminescence, 48-72 h; max response: hits give low values
Procedure, shortened: as §1

HACAT [2] = test: qHTS assay to identify novel small-molecules to repurpose for Merkel cell carcinoma treatment (AID 1296009); settings: MCC and control cell lines, CellTiter-Glo viability, 72 h; at 44.8 µM (top of the series) unless noted
Procedure, shortened: as §2

MCC-26 = test: as above; settings: MCC and control cell lines, CellTiter-Glo viability, 72 h; series mostly up to 46 µM
Procedure, shortened: as §2

HEK293 = test: Cytotoxic Profiling of Annotated Libraries Using Quantitative High-Throughput Screening (AID 1296008); settings: Five cell lines viability, CellTiter-Glo ATP luminescence, 48-72 h; max response: hits give low values
Procedure, shortened: as §1

HEK293T = test: qHTS assay to identify novel small-molecules to repurpose for Merkel cell carcinoma treatment (AID 1296009); settings: MCC and control cell lines, CellTiter-Glo viability, 72 h; series mostly up to 44.8 µM
Procedure, shortened: as §2
Further: nearly all actives have a fitted effect of over 60% in size.
On the % scale 0 is the no-effect control and ±100 the full control effect; potency means the concentration at half of the fitted maximal effect.

COc1ccc(S(=O)(=O)Nc2cccnc2Nc2ccc(O)cc2)cc1
inactive: max response (HaCat [1]) -5.46%
active: Potency (CRL-7250) 3.66 µM | Potency (HaCat [1]) 20900 nM | Potency (KB-3-1) 332 nM and 820 nM | Potency (MCC-13) 3720 nM

CN(C)CC(=O)N1CCC(c2ccc(NC(=O)c3ncc(C#N)[nH]3)c(C3=CCCCC3)c2)CC1
active: Potency (NIH3T3) 920 nM
inactive: outcome (CRL-7250) | max response (HaCat [1]) 3.1% | outcome (HaCat [1]) | max response (KB-3-1) 3.44% and -16.9% | max response (NIH3T3) 0.938% | outcome (HACAT [2]) | Potency (MCC-13) | Potency (MCC-26)

C=C1C(=CC=C2CCC[C@]3(C)[C@@H]([C@H](C)CCCC(C)(C)O)CC[C@@H]23)C[C@@H](O)C[C@@H]1O
active: Potency (NIH3T3) 3.3 nM
inactive: max response (CRL-7250) -5.17% | outcome (HaCat [1]) | max response (KB-3-1) -11.2% | outcome (HACAT [2])

Oc1ccc([C@@H]2Oc3ccc(O)cc3[C@@H]3CCC[C@@H]32)cc1
inactive: max response (CRL-7250) -17% and -0.0013% | Potency (MCC-26)
active: Potency (HEK293) 11800 nM | Potency (KB-3-1) 14.8 µM

c1ccc2c(Oc3nc(Nc4ccc(N5CCOCC5)cc4)c4ncn(C5CCCCC5)c4n3)cccc2c1
inactive: max response (CRL-7250) -3.84% and 0.807% | outcome (HaCat [1]) | max response (KB-3-1) 8.53% | max response (NIH3T3) 1.5% and -0.0324% | outcome (HACAT [2]) | Potency (MCC-13) | Potency (MCC-26)

Nc1ncn([C@@H]2O[C@H](CO)[C@@H](O)[C@@H]2O)c(=O)n1
active: Potency (CRL-7250) 5.26 µM | Potency (KB-3-1) 8.33 µM
inactive: max response (HaCat [1]) -5.4%

Cn1c(Nc2ccc(C(F)(F)F)cc2)nc2cc(Oc3ccnc(-c4ncc(C(F)(F)F)[nH]4)c3)ccc21
inactive: Potency (MCC-26)
active: Potency (CRL-7250) 0.372 µM | Potency (HEK293) 26400 nM | Potency (KB-3-1) 11.8 µM

CCc1c(O)cc(O)c(C(=O)c2ccc(OCCN3CCOCC3)c(OC)c2)c1CC(=O)N(CCOC)CCOC
active: Potency (CRL-7250) 1.32 µM | Potency (HEK293) 833 nM | Potency (NIH3T3) 11800 nM
inactive: Potency (MCC-13)

CNC(=O)c1cccc(-c2ccc3c(N4CCOC[C@H]4C)nc(N4CCOC[C@H]4C)nc3n2)c1
active: Potency (CRL-7250) 0.0469 µM | Potency (HaCat [1]) 10500 nM | Potency (KB-3-1) 0.118 µM | Potency (NIH3T3) 418 nM

CCNC(=O)c1cc2c(-c3cc(OCCN4CCCC4)c(Cl)cc3Cl)nc(N)nc2s1
active: Potency (CRL-7250) 4.69 µM | Potency (HEK293) 418 nM | Potency (NIH3T3) 2350 nM

COc1cc(C[C@@H](CO)[C@H](CO)Cc2ccc(O)c(OC)c2)ccc1O
inactive: max response (CRL-7250) -0.633% | outcome (HaCat [1]) | max response (KB-3-1) 3.84% | outcome (NIH3T3) | outcome (HACAT [2]) | Potency (MCC-13) | Potency (MCC-26)

COc1cc(CCc2cc(NC(=O)c3ccc(N4C[C@@H](C)N[C@@H](C)C4)cc3)n[nH]2)cc(OC)c1
active: Potency (CRL-7250) 4.69 µM and 8.2 µM | Potency (KB-3-1) 9.35 µM | Potency (NIH3T3) 10500 nM | Potency (HEK293T) 14600 nM
inactive: outcome (HaCat [1]) | outcome (HACAT [2]) | Potency (MCC-13)

O=C1NC(=O)C(=Cc2ccc3nccc(-c4ccncc4)c3c2)S1
active: Potency (CRL-7250) 0.0526 µM | Potency (HEK293) 74.3 nM | Potency (KB-3-1) 0.148 µM | Potency (NIH3T3) 209 nM | Potency (MCC-13) 1870 nM | Potency (MCC-26) 2960 nM

CCN(CC)CCCCNc1ncc2c(n1)N(C)C(=O)N(c1c(Cl)c(OC)cc(OC)c1Cl)C2
active: Potency (CRL-7250) 14.8 µM | Potency (HEK293) 2090 nM
inactive: max response (KB-3-1) -30% | Potency (MCC-13) | Potency (MCC-26)

O=C(NCc1ccccc1)[C@H](Cc1ccccc1)NC(=O)[C@@H]1O[C@@H]1C(=O)NCCc1ccc(O)cc1
inactive: outcome (CRL-7250) | outcome (HaCat [1]) | max response (KB-3-1) 8.9% | max response (NIH3T3) 3.87% | outcome (HACAT [2]) | Potency (MCC-13) | Potency (MCC-26)

CC1(C)O[C@@H]2C[C@H]3[C@@H]4CCC5=CC(=O)C=C[C@]5(C)[C@@H]4[C@@H](O)C[C@]3(C)[C@]2(C(=O)CO)O1
inactive: max response (CRL-7250) -21.1% | outcome (HaCat [1]) | outcome (KB-3-1) | max response (NIH3T3) -5.4% | outcome (HACAT [2]) | Potency (HEK293T) | Potency (MCC-13) | Potency (MCC-26)

CC(C(C)N1CC(=O)NC(=O)C1)N1CC(=O)NC(=O)C1 (stereo not given)
inactive: outcome (CRL-7250) | max response (KB-3-1) -3.89% | Potency (MCC-13) | Potency (MCC-26)
active: Potency (HEK293) 1660 nM

C=C(C)[C@@H]1CC[C@]2(C)CC[C@]3(C)[C@H](CC[C@@H]4[C@@]5(C)CC[C@H](O)C(C)(C)[C@H]5CC[C@]43C)[C@@H]12
inactive: max response (CRL-7250) -9.28% | outcome (HaCat [1]) | max response (KB-3-1) 8.9% | outcome (NIH3T3) | outcome (HACAT [2]) | Potency (HEK293T) | Potency (MCC-13) | Potency (MCC-26)

O=c1[nH]c(=O)n([C@H]2C[C@@H](O)[C@@H](CO)O2)cc1F
active: Potency (CRL-7250) 18.7 µM | Potency (HEK293) 52.6 nM | Potency (KB-3-1) 13.2 µM | Potency (NIH3T3) 18.7 nM | Potency (MCC-13) 332 nM

Cn1cnc2c(F)c(Nc3ccc(Br)cc3F)c(C(=O)NOCCO)cc21
inactive: max response (HEK293) -7.34% | max response (KB-3-1) -0.774% and -5.49% | Potency (MCC-26)
active: Potency (CRL-7250) 23.5 µM and 7.31 µM
